DAX1 StAR inh – DAX1 (NR0B1) inhibition, primary screen; actives 1.1% (n = 370,000); HEK293T StAR-luciferase reporter, SF-1/DAX-1 repression relief; AID 652010; inhibition, % at 6.8 µM;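 active = inhibition above the mean over all tested compounds plus 3 SD, cut at about 3.6% in these data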;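 also: 0% = DAX-1 cells with DMSO and 100% = cells lacking DAX-1 with DMSO; higher inhibition means more luminescence from relief of DAX-1 repression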
Wnt act – activates Wnt/beta-catenin signaling in a reporter cell assay | actives 1.2% (n = 300,000) | activator, plate reader | AID 743398 | activation, % at 9.35 µM; in the data active = activation above about 30%, passing the limit was not always enough; inconclusive = no clear call, values can overlap the other calls;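 also: 0% = neutral control wells and 100% = positive control wells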
hgDAF12 agonist – activates the H. glycines DAF-12 receptor ligand-binding domain. HEK293 GAL4-hgDAF12 UAS-luciferase reporter, agonist luminescence; normalized to butyrate control. activation, % at 6.8 µM. actives 1.8% (n = 370,000);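 active = activation above a cutoff set at the mean of all screened compounds plus 3 SD, cut at about 10% in these data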;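 also: 0% = DMSO wells and 100% = sodium butyrate wells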
ssDAF-12 act – activates DAF-12 receptor from parasite S. stercoralis; HEK293 ssDAF-12/GRIP1 lit1-tk-luc reporter, luminescence; % of 3 µM dafachronic acid response; activation, % at 6.8 µM; actives 1% (n = 370,000);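 active = activation above the mean over all tested compounds plus 3 SD, cut at about 0.9% in these data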;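 also: 0% = DMSO-only wells and 100% = 3 µM delta7-dafachronic acid wells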
hcDAF-12 act – activators of H. contortus DAF-12 nuclear receptor. HEK293 hcDAF-12 lit1-tk-luc reporter, luminescence; 0% DMSO, 100% Δ7-dafachronic acid. activation, % at 6.8 µM. actives 1.4% (n = 370,000);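 active = activation above the mean of all tested compounds plus 3 SD, cut at about 5.5% in these data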;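 also: 100% = response to 3 µM Δ7-dafachronic acid high control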
esBAF inh – inhibitors of esBAF chromatin remodeling in mouse ES cells. reporter increase, % at 12.5 µM. Bmi1-luciferase knock-in reporter, 24 h; 100% = twice the neutral-well signal. actives 2% (n = 350,000); in the data active = activation above about 40%; inconclusive = no clear call, values can overlap the other calls;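 also: 0% = median of the plate's neutral control wells and 100% = double that signal; a rise in the Bmi1 reporter signal indicates esBAF inhibition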
DAX1 conf – NR0B1 (human) inhibition, confirmation | shares compounds with DAX1 StAR inh | HEK293T StAR-promoter luciferase reporter, SF-1/DAX-1 repression | inhibition, % at 6.8 µM | actives 87% (n = 2,400);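 active = inhibition above the average of every tested compound plus 3 SD, cut at about 3.8% in these data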;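 also: 0% = DAX-1 cells with DMSO and 100% = no DAX-1 control cells with DMSO; active compounds raise luminescence by relieving repression of the StAR reporter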
Target sequence (P51843 whole entry, looked up): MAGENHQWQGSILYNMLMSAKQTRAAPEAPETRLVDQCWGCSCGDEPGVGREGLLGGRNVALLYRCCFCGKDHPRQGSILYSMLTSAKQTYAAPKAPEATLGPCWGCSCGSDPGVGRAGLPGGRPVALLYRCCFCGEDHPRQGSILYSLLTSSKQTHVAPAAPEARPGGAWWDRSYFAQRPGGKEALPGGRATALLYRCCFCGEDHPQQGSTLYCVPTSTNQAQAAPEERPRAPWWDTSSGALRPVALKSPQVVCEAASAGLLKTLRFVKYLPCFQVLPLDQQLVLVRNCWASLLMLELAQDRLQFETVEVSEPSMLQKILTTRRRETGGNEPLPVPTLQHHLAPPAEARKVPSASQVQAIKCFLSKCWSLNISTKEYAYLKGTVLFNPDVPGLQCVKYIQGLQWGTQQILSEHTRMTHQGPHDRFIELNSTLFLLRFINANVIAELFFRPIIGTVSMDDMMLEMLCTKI
SF1 mutant ctr – counter-screen for DAX1 inhibitors: nonselective inhibitors with SF-1 AF2 mutant | AID 652136 | actives 78% (n = 2,400) | HEK293 StAR-luciferase, luminescence | inhibition, % at 6.8 µM | shares compounds with DAX1 StAR inh;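 active = inhibition above the mean of all tested compounds plus 3 SD, cut at about 3% in these data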;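 also: 0% = DAX-1 transfected cells with DMSO and 100% = cells without DAX-1 with DMSO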
An asterisk follows results filed as active; ? = inconclusive; . = not tested or not shown. Sampled rows, rich in hits. Any-hit rate of the full collection: about 4.2%.

SMILES | DAX1 StAR inh | Wnt act | hgDAF12 agonist | ssDAF-12 act | hcDAF-12 act | esBAF inh | DAX1 conf | SF1 mutant ctr
c1ccc2cc(Cn3ccc4ccc(-c5ccc6ccn(Cc7ccc8ccccc8c7)c6c5)cc43)ccc2c1 | -1.0 | . | 0.5 | -0.7 | -0.8 | . | . | .
CCC(=O)N1C[C@H](C)[C@@H](OC)CN(C)C(=O)c2cc(NC(=O)COC)ccc2OC[C@@H]1C | . | . | . | . | . | -1.1 | . | .
CC(=O)Nc1cccc(OCCCNC(=O)c2ccc(F)cc2)c1 | 0.6 | 13.6 | -0.1 | -0.4 | 0.8 | 5.1 | . | .
O=C(N/N=C/C(Br)=C\c1ccccc1)c1n[nH]c2c1CCC2 | 4.7* | . | 0.9 | 1.9* | 4.6 | 2.3 | 20.9* | -3.5
Cc1ccc(OCc2cc(C(=O)N3CC4C[C@@H]5CC3C[C@H](C4)C5)no2)cc1C | 5.2* | 19.7 | 11.0* | 0.1 | 4.8 | 51.8* | 2.1 | 3.6*
CCOC(=O)c1ccc(NC(=O)CCn2nnc3ccccc32)cc1 | -0.2 | . | 4.4 | -1.5 | 0.9 | 14.5 | . | .
CCOC(=O)CSC1=C(C#N)C(c2ccc(C)o2)CC(=O)N1 (configuration not stated) | 5.6* | -16.1 | -5.1 | 0.2 | 0.6 | -4.6 | 17.1* | -5.6
O=C(c1ccc(CS(=O)c2ccccc2Cl)o1)N1CCN(C2CCCCC2)CC1 (configuration not stated) | 6.9* | 2.5 | -0.8 | -0.2 | -0.7 | -0.3 | 5.8* | -4.7
CS(=O)(=O)N1CCCCC1c1cc(C(=O)Nc2ccccc2)no1 (configuration not stated) | 6.7* | 1.8 | 11.2* | -0.5 | 2.4 | ? | 7.9* | 7.0*
COc1cc2c(O)c3c(c(-c4ccc5c(c4)OCO5)c2cc1OC)C(=O)OC3 | 6.6* | 5.3 | -5.8 | -1.6 | -2.0 | -47.5 | 14.8* | -5.5
Cc1ccc(NC(=S)NC(=O)C2CCCC2)cc1C | 4.6* | 27.5 | 10.5* | -0.2 | 2.5 | . | 5.3* | 4.8*
Cc1nnc(CN(C)C(=O)c2cc(COc3ccc(F)cc3Cl)on2)o1 | 5.2* | 17.9 | 5.5 | -0.5 | 4.3 | 52.5* | 8.1* | 4.2*
O=C(Nc1ccc(Br)cn1)c1cccc2ccccc12 | 0.5 | -7.0 | 6.3 | -0.6 | 2.9 | . | . | .
CN(C)c1ccc(C=Nc2ccccc2C(N)=O)cc1 | 5.8* | . | 9.6 | 1.9* | 10.3* | . | 19.4* | 9.1*
O=C1CCCc2nc(N3CCN(C(=O)c4ccco4)CC3)ncc21 | 5.7* | 25.5 | 5.3 | 0.5 | 1.8 | -4.9 | 5.9* | 3.4*
C[C@H](CO)N1C[C@H](C)[C@@H](CN(C)Cc2cccc(C(=O)O)c2)Oc2ncc(-c3ccccc3F)cc2C1=O | . | . | . | . | . | -13.0 | . | .
COc1ccc(C(=O)CNc2ccccc2Br)cc1 | 0.2 | 28.9 | 2.4 | -1.0 | 1.0 | ? | . | .
COc1ccc(C(=O)Nc2ccnn2C2CCN(C(=O)CCC(F)(F)F)CC2)cc1 | 5.7* | 1.9 | 8.6 | -1.0 | 4.7 | 4.0 | 6.4* | 8.0*
O=C(Nc1ccc(-c2nc3ccccc3[nH]2)cc1)c1ccccc1NS(=O)(=O)c1ccc(F)cc1 | 0.2 | . | 0.3 | -0.8 | 1.6 | . | . | .
COc1cccc(C=Cc2nccc3ccccc23)c1OC | 6.1* | 58.9* | 11.0* | -1.2 | 4.1 | 24.8 | 3.8* | 2.1
CC(/C=N/NC(=O)c1ccccc1F)=C\c1ccccc1 | 9.2* | 5.4 | 12.2* | -0.5 | 4.5 | 19.9 | 9.9* | 4.2*
COc1cc2ccccc2cc1C(=O)Nc1cc(C)ccn1 | 5.3* | 25.9 | 12.0* | 0.5 | 6.4* | 55.4* | 4.2* | 2.2
COc1ccc(NC(=O)N2C[C@@H]3[C@H](c4ccccc42)[C@H](CO)N3Cc2ccccn2)cc1 | . | . | . | . | . | 14.4 | . | .
COc1ccc(/C=N/Nc2cc(C)nc3c(C)cccc23)cc1 | -0.3 | -6.5 | 2.2 | -2.1 | -2.0 | 2.3 | . | .
CN(C)CC(=O)N[C@@H]1CC[C@@H](CCNC(=O)Nc2ccc(C(F)(F)F)cc2)O[C@@H]1CO | . | . | . | . | . | 2.4 | . | .
SMILES | DAX1 StAR inh | Wnt act | hgDAF12 agonist | ssDAF-12 act | hcDAF-12 act | esBAF inh | DAX1 conf | SF1 mutant ctr
Cc1ccc2cc3cc(C(=O)NC4CCCCC4)oc3nc2c1 | 5.5* | 13.4 | 1.1 | -0.9 | -0.9 | 46.6* | 0.9 | 0.3
CN1N=C2c3ccccc3CCC2C1c1ccc(F)cc1 (configuration not stated) | 0.0 | 22.6 | 1.8 | 0.4 | 4.9 | . | . | .
C[C@@H]1CN([C@H](C)CO)C(=O)c2cc(NC(=O)CCCCCC(=O)Nc3ccccc3N)ccc2O[C@H]1CN(C)S(C)(=O)=O | . | . | . | . | . | -4.7 | . | .
CCCNC(=O)Nc1ccc2c(c1)C(=O)N(C)C[C@@H](OC)[C@@H](C)CN(C(=O)c1ccccc1F)[C@H](C)CO2 | . | . | . | . | . | 3.7 | . | .
Cc1ccnc(NC(=O)CNC(=O)c2sc3ccccc3c2Cl)c1 | 10.0* | 12.0 | 9.6 | 0.0 | 4.9 | 52.1* | 11.2* | 7.2*
COc1ccccc1Cc1c(-c2ccc(C)cc2)nc2c(C)cc(Br)cn12 | 5.3* | -0.3 | 4.8 | 0.7 | 2.8 | 3.0 | -0.4 | -0.4
COc1ccc(N2C(=O)c3ccccc3NC23CCCCC3)cc1 | 4.5* | 27.9 | 12.1* | 0.3 | 2.8 | -23.6 | 13.0* | 6.5*
CCC(=O)N1CC[C@H]2[C@H](CO)Nc3ccc(C#Cc4cccnc4)cc3[C@H]21 | . | . | . | . | . | -3.8 | . | .
C[C@@H]1CN([C@H](C)CO)C(=O)c2cccc(NC(=O)C3CCOCC3)c2O[C@@H]1CN(C)Cc1ccc(Oc2ccccc2)cc1 | . | . | . | . | . | 0.9 | . | .
N#C[C@@H]1[C@H](c2ccc(C#CC3(O)CCCC3)cc2)[C@@H](CO)N1C(=O)C1CC1 | . | . | . | . | . | 0.7 | . | .
C/C(=N/NC(=O)c1ccco1)c1ccc(NC(=O)c2ccc(Br)o2)cc1 | 5.9* | 17.2 | 8.5 | -0.6 | 3.6 | 46.9* | 3.0 | 2.3
CC(=O)Nc1ccccc1NC(=O)C/C(C)=N/NC(=O)c1ccccn1 | 4.6* | . | 10.3 | 0.4 | 7.5* | . | 2.4 | 3.4*
Cc1nc(N)nc(N/N=C/c2ccccc2)n1 | -0.4 | 2.7 | 2.0 | -0.1 | -1.8 | . | . | .
CCNc1nc(NCC)n2c(SCC(=O)Nc3ccccc3F)nnc2n1 | 4.5* | -1.6 | -4.0 | -1.1 | -1.8 | -2.6 | 1.2 | 0.9
COc1ccccc1Cc1c(-c2ccc(C)cc2)nc2ccc(Br)cn12 | 7.4* | -1.7 | 23.1* | 0.6 | 6.3* | 8.8 | 8.2* | 5.6*
O=C(C[C@H]1C[C@H]2c3cc(NC(=O)C4CCC4)ccc3O[C@H]2[C@@H](CO)O1)NCc1ccc(-c2ccccc2)cc1 | . | . | . | . | . | 3.5 | . | .
